# In all, about 11,000 compounds went through this assay and about 310 (2.8%) were called active. Rule as the data show it: active = activity change below about -85%; inactive = the rest. For the sample, actives were picked, then their nearest neighbours and some compounds at random.
# System: intestinal alkaline phosphatase [Mus musculus]
# Assay: mouse intestinal phosphatase enzyme activation – biochemical, luminescence, single concentration, confirmation (AID 434970)
# Conditions: purified mouse IAP, CDP-Star luminescence, 30 min, at 10 µM; activation factor: measured here: IAP activation factor, stronger effect = higher value; activity change, negative = activation: stronger effect = lower value
Structure (SMILES),activation factor,"activity change, negative = activation"
O=C(NCc1ccc2c(c1)OCO2)c1cccnc1,1.13,-13% (inactive)
CC1CN(c2nc3c(c(=O)n(Cc4ccc(Cl)c(Cl)c4)c(=O)n3C)n2C)CC(C)O1 (stereo not given),1.01,-0.8% (inactive)
Cc1ccc(NC(=O)NCCCc2ccccc2)cc1,1.29,-28.6% (inactive)
CCOc1ccccc1NC(=O)c1cccc(NC(=O)CC(c2ccccc2)c2ccccc2)c1,1.39,-39.4% (inactive)
O=C(Cn1cc(C(=O)C2CC2)c2ccccc21)NCC1CCCO1 (stereo not given),0.944,5.6% (inactive)
CCOC(=O)Cc1cc(=O)n(-c2nc3ccccc3s2)[nH]1,0.806,19.4% (inactive)
Cc1cccc(CN2CCC(CNC(=O)Nc3ccc(F)c(Cl)c3)CC2)c1,2.15,-115% (active)
C[C@H]1CN([C@@H](C)CO)C(=O)c2cccc(NC(=O)Nc3ccc(C(F)(F)F)cc3)c2O[C@@H]1CN(C)S(=O)(=O)c1ccc(Cl)cc1,1.47,-46.7% (inactive)
Cc1cc(C)nc(N2CCC(C(=O)NCc3cccc(C(F)(F)F)c3)CC2)n1,0.95,5.1% (inactive)
C=C(C)c1cccc(C(C)(C)NC(=O)Nc2ccc(C(N)=O)cc2)c1,2.18,-118% (active)
CCc1ccc(NC(=O)NCC2CCN(Cc3cccc(Cl)c3)CC2)cc1,2.2,-120% (active)
CCOC(=O)c1ccc(NC(=O)NCCc2ccccc2OC)cc1,2.01,-101% (active)
COc1ccc(C2CC(c3ccccc3C(F)(F)F)=NN2c2ccc(S(N)(=O)=O)cc2)cc1 (stereo not given),2.21,-121% (active)
Cc1ccc(CNC(=O)Nc2ccc3c(c2)N(C)C(=O)CS3)cc1,1.78,-78% (inactive)
COC(=O)c1ccc(CC(=O)c2c(C)cc(O)cc2O)o1,0.877,12.3% (inactive)
Cc1cccc(NC(=O)C2=C(O)c3ccccc3N(C)S2(=O)=O)c1,0.998,0.2% (inactive)
Cc1ccc(C)c(N(C)C(=O)c2coc(=O)c3ccccc23)c1,0.967,3.3% (inactive)
CC1CCCN(C(=O)C2(NC(=O)Nc3cccc(F)c3)CCCCC2)C1 (stereo not given),1.81,-81.1% (inactive)
O=S(=O)(Nc1ccccc1)c1ccc(Oc2ncc(C(F)(F)F)cc2Cl)cc1,0.903,9.65% (inactive)
CC(C)N(C(=O)[C@H]1C[C@H](CC(=O)NCCC2=CCCCC2)C(=O)N2CCc3c([nH]c4ccc(Cl)cc34)[C@]12C)C(C)C,1.23,-23.5% (inactive)
Cc1ccc(NC(=O)C(=O)NNC(=O)c2ccccc2C)cc1Cl,0.889,11.1% (inactive)
O=C(C[C@H]1C[C@H](C(=O)N2CCCCC2)[C@@]2(CCc3ccccc3)c3[nH]c4cc(-c5ccco5)ccc4c3CCN2C1=O)NCc1ccco1,1.16,-16.1% (inactive)
O=C(NN1C(=O)CSC1=S)C(=O)NN1C(=O)CSC1=S,0.0825,91.8% (inactive)
COc1ccc(NC(=O)Nc2ccc3c(c2)C(=O)N([C@H](C)CO)C[C@H](C)[C@@H](CN(C)C(=O)NC2CCCCC2)O3)cc1,1.64,-64% (inactive)
COc1ccc(Nc2nc(-c3cccs3)cs2)cc1,0.881,11.9% (inactive)
COc1ccc(NC(=O)Nc2ccc3c(c2)C(=O)N([C@H](C)CO)C[C@H](C)[C@@H](CN(C)C(=O)Nc2ccc(OC)cc2)O3)cc1,1.6,-60% (inactive)
COc1ccc(C(=O)O)cc1S(=O)(=O)Nc1cccc(C)c1,0.988,1.25% (inactive)

Structure (SMILES),activation factor,"activity change, negative = activation"
Cc1cc(C)cc(NC(=O)NCc2c(-c3ccccc3)noc2C)c1,2.73,-173% (active)
O=C(Nc1ccc2nc(-c3ccc4nc[nH]c4c3)[nH]c2c1)c1cccs1,1.05,-5.3% (inactive)
COc1ccc(S(=O)(=O)NCCc2ccc(F)cc2)cc1,0.961,3.9% (inactive)
CCc1ccc(NC(=S)NC2CC3CCCC(C2)N3Cc2cccs2)cc1 (stereo not given),1.88,-87.8% (inactive)
CC[C@]12c3[nH]c4ccc(Cl)cc4c3CCN1C(=O)[C@@H](CC(=O)NCCC1=CCCCC1)C[C@@H]2C(=O)N1CCN(C(=O)c2ccco2)CC1,1.08,-8.45% (inactive)
COc1ccc(NC(=O)NC[C@@H]2CC[C@@H](Cc3ccc(-c4ccccc4)cc3)O2)cc1,2.82,-182% (active)
CCOC(=O)C1=CNS(=O)(=O)NC1c1ccc(C)cc1 (stereo not given),0.96,4.05% (inactive)
Cc1ccc(S(=O)(=O)Nc2ccc(O)c(Sc3ncn[nH]3)c2)cc1,0.349,65.1% (inactive)
CC(O)c1cccc(NC(=O)Nc2cccc(NC(=O)Nc3cccc(C(C)O)c3)c2)c1 (stereo not given),1.89,-88.9% (active)
Cc1c(Cl)cccc1NC(=S)NCCC(C)C,1.19,-19.2% (inactive)
O=C(NCCc1c[nH]c2ccccc12)Nc1cccc2ccccc12,1.29,-28.6% (inactive)
Cc1cc(Cn2nc(-c3ccccc3)cc2C(=O)NCc2cccc(Br)c2)on1,3.29,-230% (active)
CCOC(=O)c1c(C)[nH]c(C)c1C(=O)CSc1nnc(-c2ccco2)n1Cc1ccccc1,1.03,-3.25% (inactive)
COc1ccc(C2CC(c3ccccc3Br)=NN2c2ccc(S(N)(=O)=O)cc2)cc1 (stereo not given),1.27,-26.8% (inactive)
O=C(NOCc1ccccc1)c1ccccc1,0.948,5.2% (inactive)
O=C(COc1ccccc1Cl)OCC(=O)N1CCN(S(=O)(=O)c2ccccc2)CC1,0.883,11.7% (inactive)
CCOC(=O)CN1C(=O)/C(=C2\SC(=S)N(NC(=O)c3cccnc3)C2=O)c2ccccc21,0.472,52.8% (inactive)
Cc1ccc(NC(=O)c2ncn(CC(=O)NCC(C)c3ccccc3)n2)cc1C (stereo not given),0.995,0.5% (inactive)
CCc1cc(Cn2nc(-c3ccccc3)cc2C(=O)NCc2ccc(C)cc2)on1,1.7,-69.7% (inactive)
CCCc1c(O)nc(SC2CC(=O)N(c3cc(OC)ccc3OC)C2=O)[nH]c1=O (stereo not given),1.01,-0.65% (inactive)
CC1CCCN(C(C(=O)Nc2ccc(C(C)C)cc2)c2ccc3c(c2)OCO3)C1 (stereo not given),1.73,-73.3% (inactive)
CCOC(=O)C1=CN(Cc2ccco2)S(=O)(=O)N(CC)C1c1ccc(C(F)(F)F)cc1 (stereo not given),0.893,10.7% (inactive)
COc1ccc(C2=NO[C@@H]3C(=O)N(c4cccc(C)c4C)C(=O)[C@H]23)cc1OC,0.93,6.95% (inactive)
N#Cc1nc(COc2ccc(Cl)cc2)oc1N1CCCCCC1,0.964,3.6% (inactive)
Fc1cc(NC(=S)NCc2ccc(CNC(=S)Nc3ccc(Cl)c(F)c3)cc2)ccc1Cl,1.44,-44.1% (inactive)
CC(NC(=O)CCSc1nc(-c2ccc3c(c2)OCO3)cc(C(F)(F)F)n1)c1ccccc1 (stereo not given),0.978,2.2% (inactive)
CCCc1[nH]nc2c1C(Cc1ccccc1)C(C#N)=C(N)O2 (stereo not given),0.921,7.85% (inactive)

Structure (SMILES),activation factor,"activity change, negative = activation"
CCOc1ccc(CCNC(=O)c2cc(-c3ccccc3)c(N3CCOCC3)s2)cc1,2.1,-110% (active)
CCOc1ccccc1N(CC(=O)Nc1ccc(C)cc1)S(C)(=O)=O,0.98,2.05% (inactive)
CCn1nc(C(=O)Nc2cccc(C(F)(F)F)c2)c(Cl)c1Cl,0.952,4.85% (inactive)
O=C(CNC1CCCCCC1)Nc1ccccc1N1CCCCC1,1.04,-3.7% (inactive)
CN(C(=O)C1CCOC1)c1nnc(-c2ccncc2)s1 (stereo not given),0.913,8.65% (inactive)
CN(CC(=O)Nc1cccc(Cl)c1)S(=O)(=O)c1ccc2[nH]c(=O)oc2c1,0.26,74.1% (inactive)
Cc1ccc(NC(=S)NC2CCSc3ccccc32)cc1C (stereo not given),2.71,-172% (active)
Cc1ccc(N/C(N)=N/c2nc(C)cc(N3CCCCC3)n2)c(C)c1,4.22,-322% (active)
CCn1c(=O)c(C(=O)NCCN2CCCCC2)c(O)c2ccccc21,0.851,14.8% (inactive)
CCN(CC)CCNC(=O)c1ccc(NC(=O)Nc2cccc3ccccc23)cc1,2.6,-160% (active)
O=C(c1ccc(C(=O)N2CCOCC2)nc1)N1CCOCC1,1.09,-8.9% (inactive)
O=C(NCCCn1ccnc1)Nc1cccc(Cl)c1,1.23,-23.4% (inactive)
COc1ccc(OC)c(NS(=O)(=O)c2ccc(NC(C)=O)cc2)c1,0.988,1.15% (inactive)
O=C(Nc1cccnc1)Nc1cc(Cl)cc(Cl)c1,1.69,-68.7% (inactive)
CCOC(=O)Cn1cnc([N+](=O)[O-])n1,0.92,8% (inactive)
O=C(Nc1cccc(-c2cccc(Cl)c2)c1)C1CCN(CC2CCOC2)CC1 (stereo not given),2.32,-132% (active)
COc1cc(NC(=O)C(Cc2ccccc2)n2cccc2)cc(OC)c1 (stereo not given),1.12,-12.3% (inactive)
COc1ccc(C(=O)Nc2cccc(C(C)=O)c2)c(OC)c1OC,0.951,4.95% (inactive)
CCOC(=O)c1sc(N=NC2=C(O)CC(C)(C)CC2=O)c(C(=O)OCC)c1C,3.1,-210% (active)
COc1ccc(C(=O)NC(Oc2ccccc2)C(Cl)(Cl)Cl)cc1 (stereo not given),1.06,-6.15% (inactive)
Cc1ccc(NC(=O)N/C=C/c2ccc(Cl)cc2)cc1,1.09,-9.1% (inactive)
Cn1cc(C(=O)c2ccccc2)cc1-c1nc2ccccc2n1C,1.13,-13.2% (inactive)
Cc1ccc(NC2=NC(C(=O)Nc3ccc(C)c(C)c3)CC(=O)N2)cc1 (stereo not given),0.958,4.15% (inactive)
CCCC(=O)NC(=S)Nc1ccccc1C(F)(F)F,0.974,2.55% (inactive)
CCN(CC)C(C(=O)Nc1ccc(C(C)C)cc1)c1ccc2c(c1)OCO2 (stereo not given),1.48,-48.4% (inactive)
COc1ccccc1NS(=O)(=O)c1cc(NC(=O)Nc2cccc(C)c2)ccc1N1CCCCC1,3.78,-278% (active)
